Among the data in PubChem BioAssay (NCI) are growth inhibition values, retold here.

Assay [1] in a line: NCI Yeast Anticancer Drug Screen. Data for the rad50 strain (AID 155).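 Further: 0% = growth of vehicle-only cultures of the same strain.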 The settings on record: S. cerevisiae rad50 strain growth inhibition; at 50.0 µM; active compounds read high. In short, it runs like this: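 Readout: growth inhibition relative to vehicle-treated cultures. Compound exposure was carried out in a genetically defined yeast strain deficient in DNA damage repair.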
The nature of assay [2]: NCI Yeast Anticancer Drug Screen. Data for the mec2-1 strain (AID 157). The settings on record: S. cerevisiae mec2-1 strain, at 50.0 µM, active compounds read high. The gist of the method:
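Mutant yeast (mec2-1) grown with compound; growth inhibition relative to vehicle control reported.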

Assay [3] in a line: NCI Yeast Anticancer Drug Screen. Data for the sgs1 mgt1 strain (AID 161).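 Further: 0% = growth of cultures given vehicle only.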 Conditions: S. cerevisiae sgs1 mgt1 strain, at 50.0 µM, active compounds read high. In short, it runs like this:
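Compounds are added to genetically altered yeast, and growth is compared with cultures given vehicle alone to give percent inhibition.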

Assay [4] in a line: NCI Yeast Anticancer Drug Screen. Data for the cln2 rad14 strain (AID 165).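 Further: 0% = growth equal to vehicle treated cultures.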 Conditions: S. cerevisiae cln2 rad14 strain, at 50.0 µM, active compounds read high. The gist of the method: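 Readout is yeast growth inhibition versus vehicle-treated controls, using a strain with cln2 and rad14 alterations exposed to compound.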
A short description of assay [5]: NCI Yeast Anticancer Drug Screen. Data for the bub3 strain (AID 167). The settings on record: S. cerevisiae bub3 mutant strain, at 50.0 µM, active compounds read high. The gist of the method:
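Readout: yeast growth inhibition, expressed relative to vehicle-only wells. The test organism is a mutant strain from a panel with lesions in DNA repair or checkpoint genes.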

A short description of assay [6]: NCI Yeast Anticancer Drug Screen. Data for the mlh1 rad18 strain (AID 175). The settings on record: S. cerevisiae mlh1 rad18 strain growth inhibition; at 50.0 µM; active compounds read high. In short, it runs like this: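 Genetically defined yeast (DNA repair-deficient) exposed to compounds; growth inhibition determined relative to vehicle.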

About 79,000 compounds went through this panel and 15% of them were active in at least one assay; those are over-represented in the sample as a whole. Values without a mark were called inactive. The source made the active and inactive calls. No stated cut-off is given here; in the data, active means growth inhibition above about 70%; inactive means the rest.

As for `COc1cc(C2NCCC(c3ccccc3)(c3ccccc3)N2)cc(OC)c1OC` (stereo not given), the growth inhibition in assay [1] is -30.9%; in assay [2], -4.65%; in assay [3], 5.25%; in assay [4], 4.55%; in assay [5], -7.6%; in assay [6], 5.5%.

On to `O=C(NCCCl)Nc1[nH]c(=O)ncc1I`, for which the growth inhibition in assay [1] was -6.55%; in assay [2], -6.7%; in assay [3] it was 1.1%; in assay [4], -10.3%; in assay [5] it was -8.75%; in assay [6], -7.95%.

Turning to `CCNC(=O)c1ccc(Cl)cc1`, the growth inhibition was 19.9% in assay [1]; -2.25% in assay [2]; 8.55% in assay [3]; 0.65% in assay [4]; -6.15% in assay [5]; 0.45% in assay [6].

Turning to `CC1=CC(=O)C(=O)c2ccccc21`, the growth inhibition in assay [1] is -34.9%; in assay [2], -9.65%; in assay [3], -5.5%; in assay [4], 10.4%; in assay [5], -4.4%; in assay [6] it was -4.9%.

As for `Cc1ccc(NC(=O)/C=C2\CONC(c3ccccc3)=N2)cc1`, the growth inhibition in assay [1] is -10.1%; in assay [2], -5.7%; in assay [3], -8.3%; in assay [4], -15.2%; in assay [5] it was -6.9%; in assay [6], 1.75%.

Turning to `Nc1nc2scnc2c(=O)[nH]1`, the growth inhibition in assay [1] is 7.1%; in assay [2], -4.35%; in assay [3], -3.25%; in assay [4], -7.95%; in assay [5], -8.5%; in assay [6], 8.35%.

On to `[Cl][Pd][Cl].[NH-]c1ccc(/C=C2\C=Cc3ccccc32)cc1.[NH-]c1ccc(/C=C2\C=Cc3ccccc32)cc1`, for which the growth inhibition is 89.5% (active) in assay [1]; 32.8% in assay [2]; 83.7% (active) in assay [3]; 47.4% in assay [4]; 75.5% (active) in assay [5]; 79.3% (active) in assay [6].

Consider `c1cc(Nc2ccncc2)ccn1`, for which the growth inhibition in assay [1] was 23.6%; in assay [2], -13%; in assay [3] it was -1.9%; in assay [4], 6.2%; in assay [5], 0.15%; in assay [6] it was 19.9%.

Take `CCN(CC)C(=O)c1cc([N+](=O)[O-])c(=O)n2c1[nH]c1ccccc12`: the growth inhibition in assay [1] is -17.9%; in assay [2], 6.8%; in assay [3] it was -59.6%; in assay [4] it was 23.1%; in assay [5], -18.5%; in assay [6], -5.85%.

As to `NS(=O)(=O)c1ccc(NC(=O)Nc2ccccc2)cc1`, the growth inhibition in assay [1] was -2.8%; in assay [2], -5.35%; in assay [3] it was 1.8%; in assay [4], -18.1%; in assay [5], 20.1%; in assay [6], 22.3%.

Consider `c1ccc2c(c1)NC(SSC1Nc3ccccc3S1)S2` (stereo not given), for which the growth inhibition in assay [1] was -2.4%; in assay [2] it was -21.1%; in assay [3], -2.65%; in assay [4], -0.55%; in assay [5], -11.1%; in assay [6] it was 1.65%.

Consider `NC1(C(=O)O)CC(O)(c2ccccc2)C(O)(c2ccccc2)C1` (stereo not given), for which the growth inhibition was -22.5% in assay [1]; -6.1% in assay [2]; -10% in assay [3]; 6.2% in assay [4]; 3.75% in assay [5]; -9.5% in assay [6].

Take `CC(C)C(NCc1c(O)ccc2c(-c3ccccc3)cc(=O)oc12)C(=O)O` (stereo not given): the growth inhibition in assay [1] is -33.5%; in assay [2] it was -21.6%; in assay [3] it was -19%; in assay [4], -12.2%; in assay [5], -35.5%; in assay [6], -10.2%.

In the case of `CCCC1(C)COC(=O)OC1`, the growth inhibition in assay [1] was 6%; in assay [2], 6.5%; in assay [3], 17.5%; in assay [4] it was 13.9%; in assay [5] it was 7.1%; in assay [6], 19.9%.

In the case of `COC(=O)CCC(=O)Nc1ccc(Cl)cc1C`, the growth inhibition in assay [1] was -22.8%; in assay [2] it was -9.45%; in assay [3] it was -19.9%; in assay [4] it was -6.5%; in assay [5], -60%; in assay [6], -21.2%.

With `CCOc1ccc(/C=N/NC(=O)CCCCCCCCC(=O)N/N=C/c2ccc(OCC)c(OC)c2)cc1OC`, the growth inhibition in assay [1] was -25.6%; in assay [2], -5.1%; in assay [3], -27.1%; in assay [4], -27.6%; in assay [5] it was -1.45%; in assay [6] it was -8.35%.

For `Cc1cn(C2CC(O)C(O)C(C)O2)c(=O)[nH]c1=O` (stereo not given), the growth inhibition is 22.2% in assay [1]; 6.15% in assay [2]; 24.6% in assay [3]; 5.8% in assay [4]; 12.2% in assay [5]; 25.4% in assay [6].

As to `CC(=O)Nc1ccc(/C=C2\N=C(c3ccccc3)OC2=O)cc1`, the growth inhibition in assay [1] was 15.9%; in assay [2], -1.75%; in assay [3], 11.8%; in assay [4] it was -49%; in assay [5], -10.9%; in assay [6], 10.3%.

For the compound `O=[N+]([O-])c1ccc(N/N=C/c2ccccc2O)c([N+](=O)[O-])c1`, the growth inhibition in assay [1] was 5.05%; in assay [2] it was 20.5%; in assay [3], 4.8%; in assay [4], -6.8%; in assay [5], 1.05%; in assay [6], 4.2%.

Take `O=[N+]([O-])C(Cl)C(Cl)C(Cl)=C(Cl)Cl` (stereo not given): the growth inhibition in assay [1] was 23.9%; in assay [2], 17.1%; in assay [3] it was 51%; in assay [4] it was 35.8%; in assay [5] it was 60.8%; in assay [6], 52.2%.
